This is an account of results in PubChem BioAssay (NCATS).

In assay [1] the target is Lysosomal acid glucosylceramidase (Homo sapiens) (UniProt P04062). Nature of the assay: Glucocerebrosidase-p2 (AID 348; in the data active means potency below about 10 µM; further: potency means the concentration at half of the fitted maximal effect). As to conditions: purified GBA, blue fluorogenic substrate, 40 min. An outline of the steps:
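Compounds titrated from 0.6 nM upwards against 0.2 nM enzyme in pH 5.9 citric acid/KH2PO4, taurocholate, tween-20; blue fluorogenic substrate 80 uM, 40 min room temperature, stopped and read Ex 365/Em 440 for AC50.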

A short description of assay [2]: AP1 Signaling Pathway (AID 357; active means well fitted curve in either direction with a large enough effect, not every such curve was filed as active;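 further: ME-180 reporter cells stimulated with EGF at its EC50 level; on the % scale 0 is the no-effect control and ±100 the full control effect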). As to conditions: ME-180 AP-1-bla reporter, EGF-induced, beta-lactamase ratio, 5 h; at 7.69 µM (top of the series) unless noted. An outline of the steps: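 Titration-series screen for positive or negative modulators of EC50 EGF-induced signaling in ME-180 cells carrying an AP-1-driven beta-lactamase reporter. After 5 hours at 37 degrees Celsius, CCF4 460nm/530nm emission ratio gave %Activity; AC50 values derived.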

Assay [3] addresses Cytochrome P450 1A2 (Homo sapiens) (UniProt P05177). Nature of the assay: p450-cyp1a2 (AID 410; calls by dose curve; further: potency means the concentration at half of the fitted maximal effect;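 on activity change, negative = inhibition: -100% = full effect of reference inhibitor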). As to conditions: recombinant CYP1A2, luciferin-ME demethylation, luminescence; series mostly up to 57 µM. In a few lines:
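Luminescent readout of luciferin formed from Luciferin-ME by human CYP1A2; data normalized against complete inhibition by 57 uM furafylline. Enzyme 20nM, substrate 100uM at Km, 100mM KPO4 buffer, 60 min reaction at room temperature.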

Assay [4] can be described thus: Stat Signaling Pathway (AID 446; active means well fitted curve in either direction with a large enough effect, not every such curve was filed as active;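 further: ME-180 cervical cancer cells given 40 pM IL-6 alongside compound; SIE-controlled beta-lactamase reporter measured as 460/530 nm FRET emission ratio; on the % scale 0 is the no-effect control and ±100 the full control effect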). As to conditions: ME-180 (cervical carcinoma) SIE beta-lactamase reporter, IL-6 stimulated, 5 h; at 7.69 µM (top of the series) unless noted. In a few lines:
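IL-6/STAT signaling read in ME-180 cells via an SIE beta-lactamase reporter. Stimulus was 40 pM IL-6 (its AC50) for 5 hrs, so both activation and inhibition register.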

For assay [5], the target named is Glucocorticoid receptor (Homo sapiens) (UniProt P04150). Nature of the assay: GR-GFP Redistribution (AID 450;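 active means compounds whose dose series gives a full or clear partial fitted curve of increased nuclear translocation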; further: potency means the concentration at half of the fitted maximal effect). As to conditions: U2OS GR-GFP nuclear translocation, laser cytometry, 2 h.
Assay [6] shares this target. Briefly: GR-EFC Redistribution (AID 451; calls by dose curve; further: potency means the concentration at half of the fitted maximal effect). As to conditions: CHO-K1 GR-EFC translocation, beta-gal luminescence, 2 h. An outline of the steps:
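Translocation of GR-ED fusion to nuclear EA restores b-gal, read by luminescence after 1 h room-temperature detection. Engineered CHO-K1 biosensor cells, 1,000/well, exposed 2 h at 37 C to titrations up to 46 uM final.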

In assay [7] the target is Mitogen-activated protein kinase 10 (Mus musculus) (UniProt Q61831). Nature of the assay: JNK3 AlphaScreen Assay (AID 530; active means well fitted curve in either direction with a large enough effect, not every such curve was filed as active;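 further: kinase came from lysate of stimulated human HepG2 cells; signal reports phosphorylation of biotinylated GST-cJun 1-79 at Ser73 with 10 µM ATP; on the % scale 0 is the no-effect control and ±100 the full control effect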). Conditions: JNK3 lysate, c-Jun phosphorylation; series mostly up to 57.1 µM. In a few lines: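 Compound titrations were preincubated 15 minutes at room temperature with substrate, antibody and pre-activated JNK3-containing HepG2 lysate. Reactions were started with 10 uM ATP and stopped with EDTA-containing bead buffer for AlphaScreen detection.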
Background: In Alpha technology, singlet oxygen from a donor bead excites a nearby acceptor bead.

For assay [8], the target named is 3',5'-cyclic-AMP phosphodiesterase 4B (Homo sapiens) (UniProt Q07343). Briefly: qHTS Assay for Inhibitors of PDE-IV (AID 607; active means well fitted activation curve with a large enough effect in the main read-out, with a control signal flat, not every such curve was filed as active; further: % of control where 0% means no effect). As to conditions: HEK293 ACTOne CNG channel cells, membrane potential fluorescence; series mostly up to 22.9 µM. In a few lines: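 Live HEK293 cells with a modified cyclic nucleotide-gated (CNG) channel report intracellular cAMP via membrane-potential dye fluorescence (ex 535/em 590 nm). Endogenous PDE-IV was targeted. Compounds were tested at up to 22.9 uM final; RO 20-1724 100 uM served as control.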
In general terms: qHTS replaces the single test concentration by a dilution series.

Assay [9] has as its target Cytochrome P450 3A4 (Homo sapiens) (UniProt P08684). Briefly: qHTS Assay for Inhibitors and Substrates of Cytochrome P450 3A4 (AID 884). Further: potency means the concentration at half of the fitted maximal effect; nearly all actives have a fitted effect of over 50% in size. Conditions: recombinant CYP3A4, Luciferin-PPXE luminescence; series mostly up to 57.1 µM. In a few lines:
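20 nM human CYP3A4 with 25 uM Luciferin-PPXE (at KM) in 200 mM KPO4, preincubated 10 min with compound; NADPH regeneration started a 60 min RT reaction. Luciferin detected by luminescence, normalized to 57 uM ketoconazole as full inhibition.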

The target is the same in assay [10]. Nature of the assay: qHTS Assay for Activators of Cytochrome P450 3A4 (AID 885). Further: nearly all actives have a fitted effect of over 65% in size. As to conditions: recombinant CYP3A4, Luciferin-PPXE luminescence, 60 min; series mostly up to 57.1 µM. An outline of the steps:
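Quantitative HTS format: compounds preincubated with 20nM human CYP3A4 and Luciferin-PPXE substrate at KM, reaction started by NADPH regeneration, stopped after 60 min, luciferase luminescence read 20 min later.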

Assay [11] has as its target Cytochrome P450 2D6 (Homo sapiens) (UniProt P10635). Briefly: qHTS Assay for Inhibitors and Substrates of Cytochrome P450 2D6 (AID 891). Further: potency means the concentration at half of the fitted maximal effect; nearly all actives have a fitted effect of over 60% in size. Conditions: recombinant CYP2D6, luciferin-ME EGE luminescence; series mostly up to 57.1 µM. An outline of the steps:
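Human CYP2D6 (5 nM) with 30 uM Luciferin-ME EGE (at Km) in 100 mM KPO4, compound preincubated 10 min, then NADPH regeneration system for 60 min at room temperature. Luciferin read by luminescence; normalized to 1.43 uM quinidine.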

Assay [12] can be described thus: Confirmation and Secondary Assay for Modulators of Hemoglobin Beta Chain Splicing at IVS2 705 locus (AID 930). Further: % of control where 0% means no effect. Conditions: HeLa EGFP-705 splicing reporter, GFP fluorescence, 48 h; series mostly up to 38.3 µM. An outline of the steps: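 Fluorescence gain (488 nm laser, 500-520 nm PMT) reflects restored correct splicing of a mutant IVS2-705 intron inside EGFP in stably transfected HeLa cells after 2-day compound treatment.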

Assay [13] can be described thus: qHTS Assay for Lipid Storage Modulators (AID 1519; calls by dose curve). Conditions: Drosophila S3 cells, BODIPY lipid droplet/cell ratio, laser cytometry, cells loaded with oleic acid; for activity change, negative = inhibition: at 57.5 µM (top of the series). In a few lines:
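Cells seeded at 5,000 per well were treated with compounds over a concentration series and loaded with oleic acid (400 uM, as added). Lipid droplet fluorescence (488 nm excitation, 500-530 nm channel) was read by laser-scanning cytometry and normalized to 20 uM Triacsin C.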

Assay [14] concerns the target Ubiquitin carboxyl-terminal hydrolase 1 (Homo sapiens) (UniProt O94782). Briefly: Inhibitors of USP1/UAF1: Pilot qHTS (AID 504865).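 Further: rhodamine fluorescence freed from ubiquitin-rhodamine substrate followed over time; top concentration of the series differs between compounds; on the % scale 0 is the no-effect control and ±100 the full control effect; nearly all actives have a fitted effect of over 35% in size.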 As to conditions: purified USP1/UAF1, Ub-rhodamine cleavage fluorescence; series mostly up to 54.9 µM. In a few lines:
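1nM USP1/UAF1 + cpd, 15 min RT; start w/ Ub-Rho 150nM final; kinetic FL 480/540 nm, 6 reads q60 s. Buffer 50mM HEPES pH 7.8, 0.5mM EDTA, 1mM TCEP, 0.01% Tween-20, 0.1 mg/ml BSA.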

A short description of assay [15]: Primary qHTS for small molecule stabilizers of the endoplasmic reticulum resident proteome: Secreted ER Calcium Modulated Protein (SERCaMP) assay (AID 1508630). Further: on the % scale 0 is the no-effect control and ±100 the full control effect. As to conditions: SH-SY5Y GLuc-SERCaMP (Gaussia luciferase released on ER calcium loss) secretion, thapsigargin, luminescence; series mostly up to 38.4 µM. In a few lines: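 GLuc-SERCaMP-expressing SH-SY5Y cells, pretreated 16 h with compound, are challenged with thapsigargin to empty ER calcium stores; after 4 h, coelenterazine is added directly to the medium and luminescence is imaged.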

Assay [16] is described as follows: Confirmation and Secondary Assay for Modulators of Hemoglobin Beta Chain Splicing at IVS2 654 locus (AID 910).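 Further: HeLa cells stably carrying EGFP split by mutant beta-globin IVS2-654 intron; per-well total GFP intensity by laser scanning cytometry after 2-day treatment; % of control where 0% means no effect.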 Conditions: HeLa EGFP-654 splicing reporter, GFP fluorescence, 48 h; series mostly up to 38.3 µM. In a few lines: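 Readout: per-well total peak green fluorescence (488 nm ex, 500–520 nm em) from objects 5–250 µm, reflecting correct splicing of an EGFP-654 reporter. Compounds were applied for 2 days at 37 °C to overnight-plated HeLa EGFP-654 cells; controls were DMSO and 500 nM IVS2-654 PNA.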

Assay [17] deals with Cytochrome P450 2C9 (Homo sapiens) (UniProt P11712). Nature of the assay: qHTS Assay for Inhibitors and Substrates of Cytochrome P450 2C9 (AID 883). Further: potency means the concentration at half of the fitted maximal effect; nearly all actives have a fitted effect of over 60% in size. As to conditions: recombinant CYP2C9, luciferin-H luminescence, 60 min; series mostly up to 57.1 µM. In a few lines:
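Inhibition of CYP2C9 is scored as loss of luminescence, with 57uM sulphaphenazole defining 100% inhibition. Substrate Luciferin-H is used at 100uM, equal to its KM; enzyme at 10nM in 25mM KPO4, 60 min at 37C with NADPH regeneration.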

The mark [18] stands for this setting: measured here: cell count channel max response.
[19] abbreviates: measured here: lipid channel max response.

Results filed as inconclusive are left out. Active and inactive are the calls of the source. Unless noted, the call rests on the fitted dose curve; in most records, active means well fitted curve in the direction sought with a large enough effect; inconclusive means small, poorly fitted or top-dose-only effect, or another doubt; inactive means no such curve, though single readings can be large; an effect the other way counts as inactive or inconclusive.

Sequence of 3',5'-cyclic-AMP phosphodiesterase 4B (Homo sapiens) (Q07343 whole entry, looked up): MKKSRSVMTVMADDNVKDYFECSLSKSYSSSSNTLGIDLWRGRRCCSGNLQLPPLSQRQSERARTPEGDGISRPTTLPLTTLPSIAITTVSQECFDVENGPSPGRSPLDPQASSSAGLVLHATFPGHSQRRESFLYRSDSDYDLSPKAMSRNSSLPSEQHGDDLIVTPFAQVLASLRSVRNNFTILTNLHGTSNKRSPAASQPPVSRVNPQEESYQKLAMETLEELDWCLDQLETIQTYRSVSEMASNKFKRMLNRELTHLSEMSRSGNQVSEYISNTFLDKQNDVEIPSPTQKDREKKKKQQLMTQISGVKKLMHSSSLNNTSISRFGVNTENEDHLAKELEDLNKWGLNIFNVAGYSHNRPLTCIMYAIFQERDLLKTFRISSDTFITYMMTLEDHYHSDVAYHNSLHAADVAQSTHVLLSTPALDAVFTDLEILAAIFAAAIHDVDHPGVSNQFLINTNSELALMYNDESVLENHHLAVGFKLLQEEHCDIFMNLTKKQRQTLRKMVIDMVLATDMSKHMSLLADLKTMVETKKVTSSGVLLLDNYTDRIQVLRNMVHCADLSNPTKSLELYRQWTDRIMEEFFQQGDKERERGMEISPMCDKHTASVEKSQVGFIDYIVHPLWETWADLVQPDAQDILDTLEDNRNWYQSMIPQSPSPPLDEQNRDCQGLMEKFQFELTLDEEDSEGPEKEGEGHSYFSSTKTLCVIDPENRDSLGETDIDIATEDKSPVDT
Sequence of Glucocorticoid receptor (Homo sapiens) (P04150 whole entry, looked up): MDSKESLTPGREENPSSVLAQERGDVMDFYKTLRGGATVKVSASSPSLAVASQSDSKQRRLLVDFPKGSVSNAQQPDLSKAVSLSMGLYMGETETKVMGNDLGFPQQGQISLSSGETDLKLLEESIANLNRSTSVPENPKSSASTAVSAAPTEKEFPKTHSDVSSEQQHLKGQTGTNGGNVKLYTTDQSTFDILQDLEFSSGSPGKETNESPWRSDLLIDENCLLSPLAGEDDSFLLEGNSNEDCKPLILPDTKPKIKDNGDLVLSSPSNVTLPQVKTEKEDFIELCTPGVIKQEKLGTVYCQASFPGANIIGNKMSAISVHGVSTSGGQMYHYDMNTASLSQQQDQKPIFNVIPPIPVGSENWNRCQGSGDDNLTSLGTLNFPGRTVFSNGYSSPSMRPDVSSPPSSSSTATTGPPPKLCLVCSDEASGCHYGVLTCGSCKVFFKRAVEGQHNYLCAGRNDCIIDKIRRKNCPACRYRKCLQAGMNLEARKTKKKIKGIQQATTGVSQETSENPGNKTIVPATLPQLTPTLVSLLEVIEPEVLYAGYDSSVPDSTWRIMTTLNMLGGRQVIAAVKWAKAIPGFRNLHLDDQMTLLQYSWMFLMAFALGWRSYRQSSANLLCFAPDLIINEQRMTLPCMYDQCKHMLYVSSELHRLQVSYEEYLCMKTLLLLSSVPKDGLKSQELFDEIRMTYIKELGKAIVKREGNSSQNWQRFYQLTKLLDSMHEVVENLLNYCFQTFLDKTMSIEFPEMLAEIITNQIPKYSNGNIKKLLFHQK
Sequence of Ubiquitin carboxyl-terminal hydrolase 1 (Homo sapiens) (O94782 whole entry, looked up): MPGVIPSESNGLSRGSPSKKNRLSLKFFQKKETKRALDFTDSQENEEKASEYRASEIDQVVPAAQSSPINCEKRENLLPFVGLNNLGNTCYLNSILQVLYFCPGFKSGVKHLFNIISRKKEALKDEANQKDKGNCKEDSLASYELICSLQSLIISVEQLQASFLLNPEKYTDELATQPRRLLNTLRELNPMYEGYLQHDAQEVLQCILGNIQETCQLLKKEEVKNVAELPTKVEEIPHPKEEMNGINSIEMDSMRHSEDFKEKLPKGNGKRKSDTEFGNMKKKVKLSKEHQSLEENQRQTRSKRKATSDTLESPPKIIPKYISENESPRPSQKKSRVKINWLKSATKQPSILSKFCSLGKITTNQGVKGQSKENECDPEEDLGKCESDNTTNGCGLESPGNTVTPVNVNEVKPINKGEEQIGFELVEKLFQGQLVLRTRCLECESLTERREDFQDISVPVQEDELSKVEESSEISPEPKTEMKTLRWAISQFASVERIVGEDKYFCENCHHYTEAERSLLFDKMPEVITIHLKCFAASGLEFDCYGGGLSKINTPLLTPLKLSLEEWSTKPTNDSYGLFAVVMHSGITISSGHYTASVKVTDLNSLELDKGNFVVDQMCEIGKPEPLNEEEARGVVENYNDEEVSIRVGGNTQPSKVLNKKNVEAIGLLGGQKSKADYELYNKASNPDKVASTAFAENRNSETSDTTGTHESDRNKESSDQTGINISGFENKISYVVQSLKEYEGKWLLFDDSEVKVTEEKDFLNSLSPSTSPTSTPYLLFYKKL
Sequence of Lysosomal acid glucosylceramidase (Homo sapiens) (P04062 whole entry, looked up): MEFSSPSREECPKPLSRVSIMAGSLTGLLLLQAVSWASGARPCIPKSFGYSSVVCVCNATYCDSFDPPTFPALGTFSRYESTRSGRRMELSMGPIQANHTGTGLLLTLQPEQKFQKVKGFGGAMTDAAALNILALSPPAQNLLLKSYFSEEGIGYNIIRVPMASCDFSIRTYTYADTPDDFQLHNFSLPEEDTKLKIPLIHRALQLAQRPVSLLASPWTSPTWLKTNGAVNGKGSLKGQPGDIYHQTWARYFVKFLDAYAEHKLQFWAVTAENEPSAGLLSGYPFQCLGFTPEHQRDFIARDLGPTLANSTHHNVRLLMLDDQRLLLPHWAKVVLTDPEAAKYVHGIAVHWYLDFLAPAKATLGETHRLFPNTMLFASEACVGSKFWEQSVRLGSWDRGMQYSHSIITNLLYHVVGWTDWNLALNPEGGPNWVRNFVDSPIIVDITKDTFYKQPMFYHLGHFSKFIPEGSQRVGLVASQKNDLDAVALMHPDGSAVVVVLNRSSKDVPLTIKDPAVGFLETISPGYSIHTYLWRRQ
Sequence of Cytochrome P450 3A4 (Homo sapiens) (P08684 whole entry, looked up): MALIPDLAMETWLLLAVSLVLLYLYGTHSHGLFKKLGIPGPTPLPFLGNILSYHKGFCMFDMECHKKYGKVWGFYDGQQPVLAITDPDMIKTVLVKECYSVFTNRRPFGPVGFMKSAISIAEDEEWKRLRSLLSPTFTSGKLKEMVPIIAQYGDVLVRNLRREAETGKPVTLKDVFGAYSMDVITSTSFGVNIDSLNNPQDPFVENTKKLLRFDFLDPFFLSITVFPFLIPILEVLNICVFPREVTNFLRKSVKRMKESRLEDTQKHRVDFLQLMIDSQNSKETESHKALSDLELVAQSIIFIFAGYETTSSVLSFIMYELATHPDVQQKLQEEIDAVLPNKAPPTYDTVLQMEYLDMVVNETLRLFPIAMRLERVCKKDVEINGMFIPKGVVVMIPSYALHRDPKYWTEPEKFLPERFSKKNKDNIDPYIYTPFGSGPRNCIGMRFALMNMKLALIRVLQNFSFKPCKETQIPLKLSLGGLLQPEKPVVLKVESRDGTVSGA
Sequence of Cytochrome P450 1A2 (Homo sapiens) (P05177 whole entry, looked up): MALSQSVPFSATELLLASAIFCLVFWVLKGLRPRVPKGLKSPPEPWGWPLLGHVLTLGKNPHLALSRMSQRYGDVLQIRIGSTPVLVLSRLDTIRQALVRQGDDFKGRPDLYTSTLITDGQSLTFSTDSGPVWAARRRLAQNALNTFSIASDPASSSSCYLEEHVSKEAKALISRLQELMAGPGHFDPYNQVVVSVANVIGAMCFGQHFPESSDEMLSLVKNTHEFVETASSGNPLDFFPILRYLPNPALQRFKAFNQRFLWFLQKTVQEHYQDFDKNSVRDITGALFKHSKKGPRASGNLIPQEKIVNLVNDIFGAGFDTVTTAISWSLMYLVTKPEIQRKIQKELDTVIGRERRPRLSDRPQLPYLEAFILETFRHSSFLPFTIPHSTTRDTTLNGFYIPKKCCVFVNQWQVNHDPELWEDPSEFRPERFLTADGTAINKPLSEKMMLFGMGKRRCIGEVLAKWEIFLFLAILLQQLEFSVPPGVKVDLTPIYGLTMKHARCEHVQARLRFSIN
Sequence of Cytochrome P450 2D6 (Homo sapiens) (P10635 whole entry, looked up): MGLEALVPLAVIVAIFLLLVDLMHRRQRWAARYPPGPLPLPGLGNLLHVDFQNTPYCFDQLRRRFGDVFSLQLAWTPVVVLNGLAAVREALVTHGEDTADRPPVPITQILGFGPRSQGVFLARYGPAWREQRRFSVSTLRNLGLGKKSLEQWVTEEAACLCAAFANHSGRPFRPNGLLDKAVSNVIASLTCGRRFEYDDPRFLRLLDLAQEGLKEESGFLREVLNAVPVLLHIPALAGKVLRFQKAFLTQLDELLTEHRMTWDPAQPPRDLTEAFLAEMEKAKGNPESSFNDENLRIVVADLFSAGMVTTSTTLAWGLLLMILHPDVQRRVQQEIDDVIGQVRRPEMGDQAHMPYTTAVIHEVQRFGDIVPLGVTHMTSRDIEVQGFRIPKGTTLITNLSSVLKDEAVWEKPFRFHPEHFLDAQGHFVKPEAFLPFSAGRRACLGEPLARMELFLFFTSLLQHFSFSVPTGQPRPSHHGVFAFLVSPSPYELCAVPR
Sequence of Cytochrome P450 2C9 (Homo sapiens) (P11712 whole entry, looked up): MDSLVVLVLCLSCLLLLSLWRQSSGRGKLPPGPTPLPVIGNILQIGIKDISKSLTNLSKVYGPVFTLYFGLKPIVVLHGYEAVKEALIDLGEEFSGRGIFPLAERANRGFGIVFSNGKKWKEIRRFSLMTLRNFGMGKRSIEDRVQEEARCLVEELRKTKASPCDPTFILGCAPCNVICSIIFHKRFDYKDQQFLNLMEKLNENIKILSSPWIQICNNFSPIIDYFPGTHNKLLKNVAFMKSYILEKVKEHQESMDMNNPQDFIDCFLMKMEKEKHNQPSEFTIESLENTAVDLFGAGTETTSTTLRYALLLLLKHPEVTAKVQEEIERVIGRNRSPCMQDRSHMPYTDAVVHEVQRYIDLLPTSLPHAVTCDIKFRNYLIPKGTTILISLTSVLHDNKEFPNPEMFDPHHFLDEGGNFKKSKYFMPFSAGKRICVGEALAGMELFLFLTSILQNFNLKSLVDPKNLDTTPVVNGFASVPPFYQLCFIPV

`CN(C)Cc1ccccc1-c1cncnc1NCc1cccnc1`: the Potency is > 11.4 µM (inactive) in assay [1]; 12.6 µM (active) in assay [3]; > 46 µM (inactive) in [5]; > 46 µM (inactive) in assay [6]; 1.58 µM (active) in [9]; 6.31 µM (active) in assay [11]. In addition, the activity change, negative = inhibition is -0.642% (inactive) in [2] and 2.08% (inactive) in assay [13]. Further, the activity, negative = inhibition in assay [4] was 9.42% (inactive). The Potency result in assay [7], in assay [8], in assay [10] and in assay [14] was “inactive” throughout. Moreover, the compound was called inactive in assay [12] and in assay [15]. The max response came to 3.75% in assay [13] (setting [18]) and 4.73% in [13] (setting [19]).
Regarding `CN(C)Cc1ccccc1-c1cncnc1NCc1cccs1`, the Potency in assay [1] is > 11.4 µM (inactive); in assay [3], 25.1 µM (active); in assay [5], > 46 µM (inactive); in assay [6], > 46 µM (inactive). Further, the activity change, negative = inhibition in assay [2] was 8.74% (inactive); in assay [13], 5.02% (inactive). The activity, negative = inhibition in assay [4] is -5.04% (inactive). For the same compound, the Potency entry in assay [7], in [8], in assay [16] and in assay [14] was “inactive” in each case. Further, the call in assay [12] and in assay [15] was inactive. Also, the max response was 16.5% in assay [13] (setting [18]) and 25.4% in assay [13] (setting [19]).
Turning to `CC(C)CN1CCC2(CC1)CCN(C(=O)c1cnccn1)CC2`, the figures for the Potency in assay [1] and in assay [6] were > 11.4 µM (inactive) and > 46 µM (inactive), respectively. Further, the values for the activity change, negative = inhibition in assay [2] and in assay [13] were -3.54% (inactive) and -2.81% (inactive), respectively. The Potency result in assay [3], in assay [7] and in assay [8] was “inactive” in each case. In addition, the activity, negative = inhibition in [4] was 3.68% (inactive). Besides, the max response in assay [13] (setting [18]) was -8.95%; in assay [13] (setting [19]), -8.33%. In addition, in [15], the result was inactive.
Regarding `CN(C)Cc1ccccc1-c1cncnc1NC1CC1`, the Potency was > 11.4 µM (inactive) in assay [1], 15.8 µM (active) in assay [3], > 46 µM (inactive) in assay [5] and > 46 µM (inactive) in [6]. The results for the activity change, negative = inhibition in [2] and in [13] were -1.86% (inactive) and 6.51% (inactive), respectively. The activity, negative = inhibition in assay [4] is 2.98% (inactive). The Potency entry in assay [7], in [8], in [10] and in assay [14] was “inactive” throughout. For the same compound, the call in assay [12] and in assay [15] was inactive. For the same compound, the max response in assay [13] (setting [18]) was 18.3%; in assay [13] (setting [19]) it was 22.5%.
Consider `O=C(c1ccncc1)N1CCC2(CCCN(C(c3ccccc3)c3ccccc3)C2)CC1`, for which the Potency in assay [1] is > 11.4 µM (inactive); in assay [3], 0.2 µM (active); in [6], > 46 µM (inactive); in assay [17], 5.01 µM (active); in assay [11] it was 0.0398 µM (active). Besides, the activity change, negative = inhibition in assay [2] is 22.9% (inactive); in [13] it was 2.92% (inactive). Moreover, the activity, negative = inhibition in assay [4] was 11.1% (inactive). For the same compound, the Potency entry in [7], in assay [8] and in assay [10] was “inactive” in each case. Also, the max response came out at 12.6% in assay [13] (setting [18]) and 17.9% in assay [13] (setting [19]). Besides, the result in [15] was inactive.
In the case of `COCC(=O)N1CCC2(CCCN(Cc3ccccc3)C2)CC1`, the Potency is > 11.4 µM (inactive) in assay [1] and > 46 µM (inactive) in assay [6]. Moreover, the values for the activity change, negative = inhibition in [2] and in [13] were -19.3% (inactive) and 2.23% (inactive), respectively. For the same compound, the Potency result in assay [3], in [7] and in [8] was “inactive” each time. Also, the activity, negative = inhibition in assay [4] was 0.327% (inactive). In addition, the max response in assay [13] (setting [18]) amounted to 22.3%; in [13] (setting [19]), 27.9%. Moreover, the outcome in [15] was inactive.
As for `CN1CCC2(CC1)CCN(S(=O)(=O)c1ccccc1)CC2`, the Potency in assay [1] is > 11.4 µM (inactive); in [6] it was > 46 µM (inactive). Besides, the activity change, negative = inhibition in [2] is -4.78% (inactive); in [13], -2.86% (inactive). In addition, the Potency entry in assay [3], in assay [7] and in [8] was “inactive” in each case. Besides, in [4], the activity, negative = inhibition was -1.02% (inactive). Also, the values for the max response in [13] (setting [18]) and in [13] (setting [19]) were 8% and 9.03%, respectively. Further, in assay [15], the result was inactive.
